Only some compounds are listed: those with a hit (about 12% of all), similar ones and a draw of the others.
G9a block = qHTS Assay for Inhibitors of Histone Lysine Methyltransferase G9a | Histone-lysine N-methyltransferase EHMT2 (Homo sapiens), Q96KQ7 | G9a H3K9 monomethylation, AlphaScreen, 2 h | Potency, µM (highest dose often 102 µM), actives largely listed as inhibitors | hit rate 8.8% among 350,000 | AID 504332, 2011; further: nearly all actives have a fitted effect of over 75% in size
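G9a (20 nM) was preincubated 15 min with compound, then reacted 2 h at room temperature with 500 nM biotin-H3K9 peptide and 20 µM SAM. Monomethyl-H3K9 detected by AlphaScreen using anti-H3K9me1 antibody.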
L3MBTL1 inh = qHTS Assay for the Inhibitors of L3MBTL1; AID 485360, 2010; AlphaScreen L3MBTL1–H3K9me1 peptide binding; Lethal(3)malignant brain tumor-like protein 1 (Homo sapiens), Q9Y468; hit rate 0.66% among 230,000; Potency, µM (series often up to 57.1 µM), hits mostly inhibitors; further: nearly all actives have a fitted effect of over 60% in size
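Read-out is AlphaScreen signal from streptavidin donor and nickel chelate acceptor beads (10 ug/mL final each) bridging L3MBTL1 (50 nM) and biotinylated K9-monomethylated H3(1-15) peptide (75 nM), after 30 min compound exposure at room temperature.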
HP1b binding inh = HTS for Inhibitors of HP1-beta Chromodomain Interactions with Methylated Histone Tails; Chromobox protein homolog 1 (Homo sapiens), P83916; AlphaScreen HP1-beta / biotin-H3K9me3 peptide binding; Potency, µM (highest dose often 114 µM), actives largely listed as inhibitors; hit rate 0.56% among 390,000; further: nearly all actives have a fitted effect of over 70% in size
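Compound inhibition of the preformed complex between 50 nM HP1-beta and 50 nM biotinylated H3K9me3 peptide was read by AlphaScreen. Buffer was PBS pH 7.4 with 0.01% Tween-20. Incubations ran 30 min at room temperature, with 10 ug/mL donor/acceptor beads.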
BAZ2B block = qHTS Assay for Inhibitors of BAZ2B; AlphaScreen BAZ2B-H3K14Ac peptide displacement; Potency, µM (highest dose often 114 µM), most hits filed as inhibitors; hit rate 4.4% among 360,000; AID 504333, 2011; further: nearly all actives have a fitted effect of over 60% in size
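BAZ2B (50 nM) with biotin-H3(5-23)K14Ac peptide (50 nM) in PBS pH 7.4, 0.01% Tween-20, preformed 30 min, then compound 30 min at room temperature; top concentration 110uM. AlphaScreen streptavidin donor/nickel chelate acceptor beads (10 ug/mL final), 20 min dark, signal read.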
Sfp inh = qHTS Assay for Inhibitors of Bacillus subtilis Sfp phosphopantetheinyl transferase (PPTase); Potency, µM, usual class: inhibitors; hit rate 3.5% among 310,000; Biochemical Sfp PPTase activity, qHTS; AID 1490, 2009; 4'-phosphopantetheinyl transferase ffp (Bacillus subtilis), Q9F4F7;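 further: the enzyme is Sfp with the accession as filed and its product quenches rhodamine fluorescence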
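Step 1, compound plus 15 nM Sfp-PPTase, 15 min, room temperature. Step 2, add rhodamine-CoA (5 uM) and BHQ-2-YbbR (12.5 uM). Step 3, read 525/598 nm fluorescence at 0 and 30 min.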
JMJD2A Tudor inh = qHTS Assay for Inhibitors of JMJD2A-Tudor Domain. hit rate 4.4% among 390,000. AlphaScreen JMJD2A-Tudor / H3K4me3 peptide binding. Potency, µM (highest dose often 114 µM), hits mostly inhibitors. Lysine-specific demethylase 4A (Homo sapiens), O75164; further: nearly all actives have a fitted effect of over 50% in size
A number is an active result; 0 = inactive; ? = inconclusive; - = no result shown; [ ] = another dose, or the depositor's remark. The call rests on the fitted dose curve; in most records, active means well fitted curve in the direction sought with a large enough effect; inconclusive means small, poorly fitted or top-dose-only effect, or another doubt; inactive means no such curve, though single readings can be large; an effect the other way counts as inactive or inconclusive.

SMILES	G9a block	L3MBTL1 inh	HP1b binding inh	BAZ2B block	Sfp inh	JMJD2A Tudor inh
CCN(CC)c1ccc(CNC(=O)C/C(C)=N/NC(=O)COc2ccc(C)cc2Br)cc1	?	-	?	45µM	0	?
COc1ccccc1N1CCN(/N=C\c2sccc2C)CC1	16µM	-	0	13µM	0	?
COc1ccc(CCCc2nnc(SCC(=O)Nc3cc(F)ccc3C)o2)cc1	0	-	0	0	-	0
COc1cc(/C=C(\C(=O)O)c2ccc(S(=O)(=O)N3CCCC3)s2)cc(OC)c1	50.1µM	0	0	0	-	0
CCN(CC)S(=O)(=O)c1ccc(C)c(C)c1	0	-	0	0	0	0
Cc1ccc(NC(=O)C2=C(C(=O)O)CCCC2)cc1Br	0	0	0	0	0	0
CN(C)CCCNC(=O)/C(=C\c1ccc(-c2cccc([N+](=O)[O-])c2)o1)NC(=O)c1ccccc1	50µM	0	0	0	0	?
C#CCOCCOCCOCCNc1nc(N2CCN(C(=O)CCCCCCCCCCNC(=O)[C@H](CCCCN)n3cc(CCO)nn3)CC2)nc(N2CCN(C(=O)CCCCCCCCCCNC(=O)[C@H](CCCCN)n3cc(CCO)nn3)CC2)n1	0[2.33 µM]	0	?	0	-	89µM
O=C(COC(=O)c1cc(Br)ccc1O)NNC(=O)c1ccc([N+](=O)[O-])cc1	45µM	0	0	0	-	0
CN(CC(=O)Nc1cccc(F)c1)C(=O)c1cc(=O)[nH]c2ccccc12	8.9µM	0	0	0	-	0
CCc1ccc(CCC(=O)Nc2nnc(C)s2)o1	0[12.7 µM]	0	0	0	0	0
COc1ccc(/C(C)=N/NC(=O)CNC(=O)C(c2ccccc2)c2ccccc2)c(OC)c1	0	-	0	0	0	0
COc1ccc(S(=O)(=O)N2CCOCC2)cc1NC(=O)CSc1nnc(N)s1	44.7µM	0	0	0	-	0
Cc1ccc(S(=O)(=O)CCC(=O)Nc2nc(-c3ccncc3)cs2)cc1	39.8µM	-	0	0	0	0
CCOC(=O)C1(C)/C(=N/Nc2ccccc2OC)C(=O)C(=O)N1c1ccccc1 (stereo unspecified)	4.5µM	?	40µM	40µM	0	25µM
CCOC(=O)N1CCN(Cc2cc(Cl)c3cccnc3c2O)CC1	-	0	0	10µM	?	22.4µM
COc1cc(/C=N/NC(=O)/C(=C\c2ccc3c(c2)OCO3)NC(=O)c2ccccc2)ccc1O	0	0	0	0	0	0
Cc1ccc(NS(=O)(=O)c2ccc3[nH]c4c(c3c2)CCCCCC4)cc1Cl	0	-	0	0	-	?
O=C(/C=C/c1ccccc1)NNC(=O)c1cccc(Cl)c1	0[0.501 µM]	0	0	0	0	0
COc1ccccc1NC(=O)C1=C(C)Nc2nc(SCc3ccccc3Cl)nn2C1c1ccncc1 (stereo unspecified)	0	-	0	0	-	0
Cc1nn(Cc2ccccc2)c(C)c1C(=O)N1CCN(S(=O)(=O)/C=C/c2ccccc2)CC1	?	0	0	0	-	0
COc1cccc(NC(=S)NCc2ccc(F)cc2)c1	-	0	0	0	0	0
O=C(CCn1nnc2ccccc21)N1CCC(O)(c2cccc(F)c2)CC1	0	0	0	0	0	50µM
CCOC(=O)c1c2c(n(Cc3ccccc3)c1C)C(=O)C(=O)c1ccccc1-2	-	-	25µM	-	-	7.1µM
O=C(Nc1ccccc1)C(=O)Nc1ccc2c(c1)N(C(=O)C1CC1)CCC2	0	0	0	0	-	0

Bioassay records from PubChem.
